Cy5 interf NS3h – Cy5 fluorescence quenchers or enhancers, artefact control for HCV NS3 helicase inhibitor project, biochemical, ChemBridge library, Cy5 readout. actives 6% (n = 16,000). Cy5-dT15 DNA with NS3h, fluorescence interference; actives lie on both sides; signal over control mean, under 1 quenches. fluorescence interference ratio at 100 µM;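 active = compound fluorescence over control fluorescence at most 0.8, a quencher, or at least a set upper limit, an enhancer; inactive = ratio between 0.8 and the set upper limit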
HCV NS3h FP – HCV NS3 helicase inhibitors, primary screen, biochemical, fluorescence polarization, ChemBridge library; Hepatitis C virus NS3 helicase; NS3h Cy5-dT15 DNA binding; inhibition, % at 100 µM; actives 1.6% (n = 16,000); AID 687043, 2013;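 active = inhibition above the average over every tested compound plus 3 SD, cut at about 40% in these data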
The depositor's hits bear a star. Most compounds without a hit are left out; they make up all but 7.6% or so of the library.

SMILES | Cy5 interf NS3h | HCV NS3h FP
CCOc1ccccc1NC(=O)c1c(NC(=O)C(C)(C)C)sc2c1CCCCC2 | 1.1 | 0
O=C(COc1ccc2c(c1)oc(=O)c1ccccc12)OCc1ccccc1 | 0.94 | -1
S=C(NCCOCCOCCNC(=S)Nc1ccccc1)Nc1ccccc1 | 1.1 | 3
O=C1/C(=C\c2ccc3c(c2)OCO3)SC(=S)N1c1cccc(C(F)(F)F)c1 | 1.1 | 0
Cc1ccccc1C(=O)Nc1cccc(Cl)c1 | 0.96 | 5
CCOc1ccc(C(=O)Nc2ccc(OC)c(OC)c2)cc1[N+](=O)[O-] | 0.95 | -13
O=C1c2ccccc2C(=O)N1CNc1ccc(Cc2ccc(NCN3C(=O)c4ccccc4C3=O)cc2)cc1 | 0.99 | 5
Cc1ccc(NC(=O)C2CC(=O)N(c3ccc(Br)cc3)C2)cc1Cl (stereo unspecified) | 1 | 20
Cc1ccc(-c2cc(NC(=O)COc3ccc(Cl)cc3Cl)n[nH]2)cc1 | 1.1 | -6
O=C(NC(=S)Nc1ccc2oc(-c3cc(I)ccc3Cl)nc2c1)c1ccco1 | 1.1 | -19
O=C1/C(=C/Nc2ccccc2NS(=O)(=O)c2ccccc2)CCc2ccccc21 | 1 | 19
Cc1ccc(NC(=S)NC(=O)C(=O)Nc2ccccc2)cc1 | 0.72* | 10
CCOC(=O)c1sc2nccc3c2c1N=CN3c1ccccc1 | 1.1 | 13
COc1ccc(Cl)cc1NC(=O)c1cccc(N(C)C)c1 | 1 | 9
COCCCNC(=O)CN(c1cccc([N+](=O)[O-])c1)S(=O)(=O)c1ccccc1 | 0.73* | 14
Cc1ccc(N2C(=O)/C(=C/c3cccs3)SC2=S)cc1C | 0.9 | 0
Cc1ccc(C(O)(CNCc2ccccc2)c2ccc(Br)cc2)cc1 (stereo unspecified) | 0.93 | 7
Cn1c(=O)cc(-c2ccccc2)c2ccccc21 | 0.69* | 14
Cc1cc(NC(=O)c2ccccc2I)ccc1-c1cc2ccccc2oc1=O | 1 | 14
Cc1ccc(C(=O)Nc2ccc3oc(-c4ccc(F)cc4Cl)nc3c2)cc1[N+](=O)[O-] | 0.74* | 6
CCOc1ccc(N(CC(=O)NCCc2ccccc2)S(=O)(=O)c2ccc(SC)cc2)cc1 | 1 | 11
O=C1OC2C=CC(Br)=CC2C=C1C(=O)N1CCSC1c1ccc2c3c(cccc13)CC2 (stereo unspecified) | 1 | 13
N#C/C(=C\c1ccc(-c2cccc(C(F)(F)F)c2)o1)C(=O)Nc1cccc2cccnc12 | 1.1 | 8
Cc1cc(NC(=O)c2ccc(Cl)cc2)ccc1-c1cc2ccccc2oc1=O | 0.66* | 3
Cc1ccc(-c2nnc(Nc3ccc4c(c3)nc(C)n4C)c3ccccc23)cc1 | 0.71* | 5
SMILES | Cy5 interf NS3h | HCV NS3h FP
O=C(Nc1cccnc1)N1CCOCC1 | 1 | -10
N#Cc1ccccc1OCC(=O)N/N=C\C=C\c1ccc([N+](=O)[O-])cc1 | 0.58* | 26
O=C1C2C3C=CC(CC3)C2C(=O)N1/N=C\c1cc([N+](=O)[O-])cc(Br)c1O (stereo unspecified) | 0.68* | 10
CN(C)c1ccc(/C=C2\C(=O)c3cccc([N+](=O)[O-])c3C2=O)cc1 | 0.94 | 49*
CC(=O)c1ccc(NC(=O)c2cc3nc(-c4ccc(Br)cc4)cc(C(F)(F)F)n3n2)cc1 | 0.78* | 10
COc1cc(/C=C2\SC(=S)N(CC(C)C)C2=O)ccc1O | 0.8* | 17
COc1cc(NC(=O)c2cnn3c2NC(c2cc(OC)c(OC)c(OC)c2)CC3C(F)(F)F)cc([N+](=O)[O-])c1 (stereo unspecified) | 0.94 | 8
O=C(Nc1cccc(Cl)c1)N(c1ccccn1)c1ccccn1 | 0.96 | 7
O=c1cc(-c2ccccc2)nc2cc(-c3cccc(Cl)c3)[nH]n12 | 1.2* | -58
CN(C1=NC(=O)S/C1=C\c1ccc([N+](=O)[O-])cc1)c1ccc(O)cc1 | 0.92 | 33
COc1ccc(C2C(C(C)=O)=C(Nc3ccccc3)CC(C)(O)C2C(C)=O)cc1 (stereo unspecified) | 1 | -1
CCN(CC)c1ccc(NC(=O)c2cccc(Cl)c2Cl)cc1 | 1.1 | 7
O=C1/C(=C/c2ccc(F)cc2)SC(=S)N1C1CCS(=O)(=O)C1 (stereo unspecified) | 1 | 11
Cc1c(C(=O)Nc2cc(Cl)cc(Cl)c2)oc2ccccc12 | 1 | -1
CC(=O)Nc1nonc1-c1nc2ccccc2n1Cc1ccc([N+](=O)[O-])cc1 | 0.84 | -49
C=CCN(CC=C)Cn1[nH]c(=O)ccc1=O | 0.75* | 15
Cc1ccc(-c2cc(NC(=O)c3ccc(F)cc3)n[nH]2)cc1 | 1 | 13
COc1ccc(Cl)cc1NC(=O)C1=C(C)NC(=S)NC1c1ccc(F)cc1 (stereo unspecified) | 0.95 | 5

High-throughput results from PubChem BioAssay.
